# Measured values reported in PubChem BioAssay AID1022 (Emory University Molecular Libraries Screening Center, 2008).
# Hit rate of the full screen: of about 220,000 compounds, about 3,300 (1.5%) were called active. The list comes from a sample in which actives are over-represented; it also holds similar structures and randomly drawn compounds. A number with no mark means an inactive call.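 The calls were made as follows: active = compounds that cut the protein-peptide binding signal by more than 50% relative to plate controls in a single-dose test; inactive = the rest.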
# Target: Induced myeloid leukemia cell differentiation protein Mcl-1 (Homo sapiens) (UniProt Q07820)
# Experiment: disruptors of Mcl-1 and Noxa BH3 peptide – biochemical, TR-FRET, 1536-well, primary screen (AID 1022);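 also: His-tagged Mcl-1 with rhodamine Noxa BH3 peptide and terbium anti-His antibody; 0% = Mcl-1 plus Noxa peptide wells and 100% = peptide-only wells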
# Conditions: TR-FRET Mcl-1/Noxa peptide binding, 2 h; at 21.7 µM; stronger effect = higher value
# Induced myeloid leukemia cell differentiation protein Mcl-1 (Homo sapiens), sequence (Q07820 whole entry, looked up): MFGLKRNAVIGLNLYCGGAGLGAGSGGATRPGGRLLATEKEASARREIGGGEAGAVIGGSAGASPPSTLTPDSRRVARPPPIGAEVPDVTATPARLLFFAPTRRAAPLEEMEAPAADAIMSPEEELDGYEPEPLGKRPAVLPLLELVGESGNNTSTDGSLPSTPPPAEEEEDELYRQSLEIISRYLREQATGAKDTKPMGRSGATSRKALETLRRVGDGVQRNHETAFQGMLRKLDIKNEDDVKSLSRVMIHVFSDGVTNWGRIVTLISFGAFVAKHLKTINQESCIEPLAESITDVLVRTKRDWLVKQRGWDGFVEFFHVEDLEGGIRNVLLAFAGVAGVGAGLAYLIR
row,Structure (SMILES),inhibition
1,Nc1nnn(CC(=O)N/N=C/c2ccccc2)n1,-7.14%
2,CCCCCCCN=C(C)c1ccccc1O,-3.31%
3,CN(C)CCCNC(=O)c1ccc2[nH]c3ccccc3c2c1,3.04%
4,Fc1ccccc1OCCSc1nc2ccccc2o1,60.4% (active)
5,Cc1cc(C)n(C(=O)c2ccc(C)c(S(=O)(=O)N3CCOCC3)c2)n1,72.5% (active)
6,CSc1ccc(NC(=O)/C=C/C(=O)O)cc1,14.6%
7,COc1ccc(/C=C/c2nnc(NC(=O)C(C)C)s2)cc1,12.2%
8,COc1cc(/C=N/Nc2nn3cnnc3c3ccccc23)cc(OC)c1OC,52.5% (active)
9,CC1=C/C(=N\S(=O)(=O)c2ccccc2)C(C(C)C)=CC1=O,17%
10,Cc1occc1C(=O)NNC(=S)NCC(C)C,-22.4%
11,Cc1cc(=O)[nH]c(=S)[nH]1,4.28%
12,Nc1nnnn1CC(=O)N/N=C/c1ccc(-c2cccc(Cl)c2)o1,39.1%
13,Cc1ccccc1Cn1c2ccccc2c2cnn(CC(=O)NCc3ccco3)c(=O)c21,6.08%
14,CN(CC(=O)NCCc1ccccn1)S(=O)(=O)c1ccc(Cl)cc1,0.36%
15,CC1=CC2=NC(=O)/C(=C/c3coc4ccccc4c3=O)C(=N)N2O1,1.38%
16,COc1ccc2nc(Nc3nc(-c4ccncc4)cs3)sc2c1,43.5%
17,COc1ccc(NC(=S)Nc2ccccc2Cl)cn1,16.9%
18,O=c1cc(CO)oc(C(Nc2cccc([N+](=O)[O-])c2)c2ccccn2)c1O (stereo unspecified),70.7% (active)
19,Cc1ccc(OCC(=O)c2cc(C)n(Cc3ccco3)c2C)c([N+](=O)[O-])n1,8.57%
20,O=c1c(-c2ccc(Cl)cc2)[n+]([O-])c2ccccc2n1OCc1nc2ccccc2[nH]1,-16.2%
21,C/C(=N\NC(=O)c1cccnc1)c1ccc(-c2ccccc2)cc1,2.98%
22,CN(C)S(=O)(=O)c1ccc(C(=O)NCC(C)(C)N2CCOCC2)cc1,7.92%
23,C=CCN1CC(C)/C(=N\O)CC1C (stereo unspecified),9.5%
24,O=C(NC(=O)N1CCSCC1)c1c(Cl)cccc1Cl,2.15%
25,COc1ccc(OCCC(=O)c2ccc(OC)cc2)cc1,16.6%
26,C/C(=N/NC(=O)c1ccn(C)n1)c1ccncc1,-1.7%
